Measured values: PubChem BioAssay (NCI)
This is part of a sample that, as a whole, favours compounds with a hit. Of some 79,000 tested, about 15% had one in any assay. Activity calls are given as the source filed them. Cut-off read from the data, not from the text of the source: active = growth inhibition above about 70%; inactive = the rest.

Test: NCI Yeast Anticancer Drug Screen. Data for the rad50 strain (AID 155);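 note: 0% = growth of vehicle-only cultures of the same strain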
Conditions: S. cerevisiae rad50 strain growth inhibition; at 50.0 µM; hits give high values
Description: Growth inhibition of yeast strains with defined genetic alterations is measured as a screen for potential anti-cancer activity. Selected strains with alterations in DNA damage repair or cell cycle control were exposed to compounds and growth inhibition was measured relative to vehicle treated controls. The strain used in this assay is rad50

Row | SMILES | growth inhibition
1 | COCC(O)CC#N (stereo not given) | 14.1% (inactive)
2 | COC(=O)c1nc(N)[nH]c(=O)c1-c1ccc(Cl)cc1 | -9.5% (inactive)
3 | C=C(CCC(Cl)C(O)CO)[Si](C)(C)C (stereo not given) | 37.5% (inactive)
4 | NNS(=O)(=O)c1ccc(/C=C2\NC(=O)NC2=O)cc1 | -4.45% (inactive)
5 | O=C[C@@H](CO)O[C@H](C=O)c1c[nH]c(=O)[nH]c1=O | -24.1% (inactive)
6 | COc1ccc(Cc2cn(C)cc(Cc3ccc(OC)cc3)c2=O)cc1 | 4.7% (inactive)
7 | c1ccc2cc(-c3csc4ccccc34)ccc2c1 | 12.8% (inactive)
8 | Nc1nc(Nc2ccccc2)nc(SCc2ccccc2)n1 | 9.7% (inactive)
9 | c1csc(C2=NCCC2)c1 | 0.35% (inactive)
10 | CCOC(=O)C(C(=O)OCC)=C1N[C@H](C(=O)OCC)CS1 | -0.8% (inactive)
11 | CO[C@@H]1C2C3c4ccccc4C(c4ccccc43)C2[C@H](OC)[C@H]2OC(c3ccccc3)O[C@H]21 (stereo not given in full) | -13.4% (inactive)
12 | O=C(/C=C/c1ccc(OCCCCCCCCCCOc2ccc(/C=C/C(=O)c3ccc(Cl)cc3)cc2)cc1)c1ccc(Cl)cc1 | 5.3% (inactive)
13 | O=C(CN1CCN(c2ccccc2)CC1)N1CCc2c([nH]c3ccccc23)C1c1cccnc1 (stereo not given) | 2.45% (inactive)
14 | O=[N+]([O-])c1ccc(Nc2ccc(Cl)cc2)c2nonc12 | -24.7% (inactive)
15 | O=[N+]([O-])CC1(O)CCCCC1 | 25.6% (inactive)
16 | CN(C)S(=O)(=O)N(C)C | -1.55% (inactive)
17 | N#C/C(=C1/Sc2c(nc[nH]c2=O)N1c1ccccc1)c1nc2ccccc2[nH]1 | -34.6% (inactive)
18 | COc1cccc(CC2C(=O)N=C(NC(C)=O)N2C)c1OC(C)=O (stereo not given) | -35% (inactive)
19 | CC(=O)Nc1c(Cl)cc(N)cc1Cl | 9.35% (inactive)
20 | CN(C)Cc1ccc2ccccc2c1 | 0.2% (inactive)

Row | SMILES | growth inhibition
21 | NCC1OC(n2cnc3c(N)ncnc32)CC1O (stereo not given) | -16.1% (inactive)
22 | CC(C)=NNC(=O)c1ccc([N+](=O)[O-])cc1 | 9.35% (inactive)
23 | O=C(Nc1nc(=S)c2c(ncn2CCO)[nH]1)c1ccccc1 | 4.95% (inactive)
24 | CC(=O)c1cccc(NC(=O)C(=O)C(C(=O)NN)c2ccccc2)c1 (stereo not given) | 11.4% (inactive)
25 | CC(=O)Oc1nnc(OC(C)=O)c2cc(N)ccc12 | -13.3% (inactive)
26 | CN1CCS(=O)(=O)C2CCCCC2C1=O (stereo not given) | 1.25% (inactive)
27 | COc1ccccc1NC(=O)C1=C(C)NC(C)=C(C(=O)Nc2ccccc2OC)C1c1ccco1 | -4.8% (inactive)
28 | CC(=O)Oc1ccccc1C=C(C(=O)O)C(=O)O | -7.7% (inactive)
29 | CCCCN=C=NCCC[N+](C)(C)C | 0.4% (inactive)
30 | Cc1cc(C)c(CSc2cc(N)nc(N)c2N)c(C)c1 | 15.4% (inactive)
31 | CCCCSCCOC(=O)Nc1ccc(Cl)cc1 | 98.8% (active)
32 | COc1cc2c(cc1OC)C1c3ccccc3CCCN1CC2 (stereo not given) | -40.4% (inactive)
33 | O=C(Cc1ccccc1)N/N=C(/c1nc2ccc([N+](=O)[O-])cc2[nH]c1=O)C(O)c1ccco1 (stereo not given) | -0.95% (inactive)
34 | O=C(/C=C/CC(O)(c1ccccc1)c1ccccc1)Nc1ccccc1Cl | -15.2% (inactive)
35 | COc1cc(C(C)O)c[n+](CCC2CNc3ccccc32)c1 (stereo not given) | -4.65% (inactive)
36 | CC(C)(C)c1ccc(OS(=O)(=O)c2ccc(Cl)c(Cl)c2)cc1 | 0.4% (inactive)
37 | CCOC(=O)CCC(NC(=O)c1ccc(OCc2ccc3nc(OC)c(OC)nc3c2)cc1)C(=O)OCC (stereo not given) | -14.2% (inactive)
38 | CN(C)c1ccc([N+](=O)[O-])c2c1CCC2 | 9.7% (inactive)
39 | COC(=O)c1cc([N+](=O)[O-])cc2ccccc12 | 35.8% (inactive)
40 | N#Cc1cc(F)c(N)c(F)c1 | -2.25% (inactive)
